Results taken from the supplement of paper PMC11732987, “Enantioselective OTUD7B fragment discovery through chemoproteomics screening and high-throughput optimisation” (Communications Chemistry, 2025).

Assays:
Assay in all cases: log2 ratio of Biotin-Ahx-Ub-VS probe labelling (fragment/DMSO); higher = less target engagement (more negative = stronger competition), active = hit call of the paper (q ≤ 0.05, log2 ratio ≤ -1)
Settings in all cases: compound concentration: 200 uM; treatment time: 3 h
USP42 = target: T1, USP42 (UniProt Q9H9J4)
T1 sequence (whole entry): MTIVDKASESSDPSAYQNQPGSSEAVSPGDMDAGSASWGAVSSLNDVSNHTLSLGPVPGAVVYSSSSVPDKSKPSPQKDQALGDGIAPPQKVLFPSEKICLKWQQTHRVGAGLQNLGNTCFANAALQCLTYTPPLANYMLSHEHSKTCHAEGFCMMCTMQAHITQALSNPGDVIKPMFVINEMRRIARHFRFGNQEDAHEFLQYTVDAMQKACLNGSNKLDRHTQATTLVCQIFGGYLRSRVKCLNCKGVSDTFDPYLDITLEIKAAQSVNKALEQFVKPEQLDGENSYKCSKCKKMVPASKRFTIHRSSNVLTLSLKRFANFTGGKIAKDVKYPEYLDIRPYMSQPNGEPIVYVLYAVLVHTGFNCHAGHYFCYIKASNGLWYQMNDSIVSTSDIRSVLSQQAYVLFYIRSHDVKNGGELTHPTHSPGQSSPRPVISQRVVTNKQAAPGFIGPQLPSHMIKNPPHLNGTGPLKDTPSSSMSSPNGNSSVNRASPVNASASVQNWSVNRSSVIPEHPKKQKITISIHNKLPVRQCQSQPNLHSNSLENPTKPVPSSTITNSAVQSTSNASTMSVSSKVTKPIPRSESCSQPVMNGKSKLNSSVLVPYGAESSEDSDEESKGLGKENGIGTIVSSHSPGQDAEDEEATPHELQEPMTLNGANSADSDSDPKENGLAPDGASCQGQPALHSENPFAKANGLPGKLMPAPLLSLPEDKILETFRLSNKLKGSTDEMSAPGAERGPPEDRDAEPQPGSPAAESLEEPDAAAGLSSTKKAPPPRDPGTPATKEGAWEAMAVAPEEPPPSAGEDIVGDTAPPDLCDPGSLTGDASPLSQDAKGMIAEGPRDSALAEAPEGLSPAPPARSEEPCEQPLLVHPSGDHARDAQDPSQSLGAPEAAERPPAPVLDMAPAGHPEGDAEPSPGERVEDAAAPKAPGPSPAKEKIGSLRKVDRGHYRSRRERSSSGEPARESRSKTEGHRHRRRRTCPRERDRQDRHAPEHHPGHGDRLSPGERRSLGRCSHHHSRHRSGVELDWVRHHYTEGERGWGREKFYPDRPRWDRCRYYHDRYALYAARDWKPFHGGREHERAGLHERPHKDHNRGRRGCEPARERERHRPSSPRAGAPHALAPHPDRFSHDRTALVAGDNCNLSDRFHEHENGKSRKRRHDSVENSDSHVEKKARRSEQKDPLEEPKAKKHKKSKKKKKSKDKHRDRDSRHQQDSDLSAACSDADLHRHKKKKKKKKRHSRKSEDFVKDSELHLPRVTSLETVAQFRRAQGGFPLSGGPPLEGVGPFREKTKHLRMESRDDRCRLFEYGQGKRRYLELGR
Outline: (§1)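 HEK293T lysate in Tris/CHAPS/IGEPAL buffer with protease inhibitors (495 µg per sample) was given fragment at 200 µM or vehicle for 3 h, in triplicate. It then received Biotin-Ahx-Ub-VS at 0.5 µM final for 1 h. Labelled DUBs were NeutrAvidin-enriched, digested with LysC and trypsin, and run by diaPASEF LC-MS/MS. Values are average log2 fragment/vehicle ratios by unpaired t-test on global-median-normalised Spectronaut quantities of proteins with ≥2 unique peptides.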

USP46 = USP46 (UniProt P62068)
Outline: as §1

USP47 = target: T2, USP47 (UniProt Q96K76)
T2 sequence (whole entry): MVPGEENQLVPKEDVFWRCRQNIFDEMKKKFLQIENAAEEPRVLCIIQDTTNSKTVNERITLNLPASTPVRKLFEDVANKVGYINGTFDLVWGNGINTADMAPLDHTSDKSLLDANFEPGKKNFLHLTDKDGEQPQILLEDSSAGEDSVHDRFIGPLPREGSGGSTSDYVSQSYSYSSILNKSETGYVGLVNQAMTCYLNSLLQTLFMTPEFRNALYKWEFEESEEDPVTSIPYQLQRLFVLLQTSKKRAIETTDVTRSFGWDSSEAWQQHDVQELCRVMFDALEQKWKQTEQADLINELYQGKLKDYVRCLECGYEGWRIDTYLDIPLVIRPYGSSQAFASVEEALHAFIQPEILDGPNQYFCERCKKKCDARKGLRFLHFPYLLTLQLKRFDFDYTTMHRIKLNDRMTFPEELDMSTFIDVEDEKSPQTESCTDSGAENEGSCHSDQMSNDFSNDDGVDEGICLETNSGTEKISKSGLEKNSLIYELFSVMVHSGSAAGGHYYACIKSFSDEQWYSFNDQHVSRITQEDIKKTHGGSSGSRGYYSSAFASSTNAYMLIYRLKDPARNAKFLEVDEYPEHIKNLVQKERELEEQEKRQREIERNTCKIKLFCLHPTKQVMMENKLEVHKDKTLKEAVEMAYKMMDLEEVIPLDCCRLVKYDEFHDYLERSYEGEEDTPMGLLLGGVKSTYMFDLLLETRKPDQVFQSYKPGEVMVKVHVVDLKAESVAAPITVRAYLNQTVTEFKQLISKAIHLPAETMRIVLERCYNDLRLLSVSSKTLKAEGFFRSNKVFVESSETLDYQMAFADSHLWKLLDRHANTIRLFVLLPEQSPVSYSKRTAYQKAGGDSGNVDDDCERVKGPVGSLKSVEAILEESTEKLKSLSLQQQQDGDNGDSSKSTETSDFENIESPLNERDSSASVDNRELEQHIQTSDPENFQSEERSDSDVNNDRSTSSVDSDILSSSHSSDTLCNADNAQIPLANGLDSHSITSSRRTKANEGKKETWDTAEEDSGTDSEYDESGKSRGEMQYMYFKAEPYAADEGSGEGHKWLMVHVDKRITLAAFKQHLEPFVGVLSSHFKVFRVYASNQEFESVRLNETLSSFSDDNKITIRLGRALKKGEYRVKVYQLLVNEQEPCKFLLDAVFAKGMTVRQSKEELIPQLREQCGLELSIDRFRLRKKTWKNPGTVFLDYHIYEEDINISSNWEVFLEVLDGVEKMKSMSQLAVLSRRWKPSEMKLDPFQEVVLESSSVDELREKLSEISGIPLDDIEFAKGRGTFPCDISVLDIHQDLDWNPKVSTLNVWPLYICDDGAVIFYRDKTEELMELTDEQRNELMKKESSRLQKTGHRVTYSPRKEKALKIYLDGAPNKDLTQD
Outline: as §1

USP48 = target: T3, USP48 (UniProt Q86UV5)
T3 sequence (whole entry): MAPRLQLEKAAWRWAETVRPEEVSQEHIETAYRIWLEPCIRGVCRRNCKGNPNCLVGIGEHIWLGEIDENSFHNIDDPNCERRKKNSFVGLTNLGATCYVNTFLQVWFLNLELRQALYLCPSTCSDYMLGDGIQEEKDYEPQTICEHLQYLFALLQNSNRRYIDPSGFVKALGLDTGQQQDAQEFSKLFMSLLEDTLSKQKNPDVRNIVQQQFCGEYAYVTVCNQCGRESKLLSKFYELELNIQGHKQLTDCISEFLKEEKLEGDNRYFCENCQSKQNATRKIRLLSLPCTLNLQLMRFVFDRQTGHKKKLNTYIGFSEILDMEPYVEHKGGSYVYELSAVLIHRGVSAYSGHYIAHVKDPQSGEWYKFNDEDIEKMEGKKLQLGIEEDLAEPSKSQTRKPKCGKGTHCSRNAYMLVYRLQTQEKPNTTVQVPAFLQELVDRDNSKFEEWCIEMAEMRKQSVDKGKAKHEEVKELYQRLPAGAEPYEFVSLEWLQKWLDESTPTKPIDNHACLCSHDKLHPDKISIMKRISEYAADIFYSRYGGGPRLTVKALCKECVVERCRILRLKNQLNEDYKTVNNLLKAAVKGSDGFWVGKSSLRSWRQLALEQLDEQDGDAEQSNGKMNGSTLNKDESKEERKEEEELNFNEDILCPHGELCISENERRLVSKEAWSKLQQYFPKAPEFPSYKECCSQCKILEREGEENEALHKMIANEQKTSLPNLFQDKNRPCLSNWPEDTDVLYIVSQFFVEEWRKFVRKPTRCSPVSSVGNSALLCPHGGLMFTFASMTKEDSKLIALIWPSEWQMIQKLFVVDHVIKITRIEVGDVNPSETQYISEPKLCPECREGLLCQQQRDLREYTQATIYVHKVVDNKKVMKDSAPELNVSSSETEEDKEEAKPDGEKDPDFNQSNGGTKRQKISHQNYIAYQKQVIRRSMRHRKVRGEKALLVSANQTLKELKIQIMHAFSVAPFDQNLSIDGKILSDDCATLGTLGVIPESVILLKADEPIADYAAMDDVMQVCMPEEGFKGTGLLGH
Outline: as §1

USP5 = target: T4, USP5 (UniProt P45974)
T4 sequence (whole entry): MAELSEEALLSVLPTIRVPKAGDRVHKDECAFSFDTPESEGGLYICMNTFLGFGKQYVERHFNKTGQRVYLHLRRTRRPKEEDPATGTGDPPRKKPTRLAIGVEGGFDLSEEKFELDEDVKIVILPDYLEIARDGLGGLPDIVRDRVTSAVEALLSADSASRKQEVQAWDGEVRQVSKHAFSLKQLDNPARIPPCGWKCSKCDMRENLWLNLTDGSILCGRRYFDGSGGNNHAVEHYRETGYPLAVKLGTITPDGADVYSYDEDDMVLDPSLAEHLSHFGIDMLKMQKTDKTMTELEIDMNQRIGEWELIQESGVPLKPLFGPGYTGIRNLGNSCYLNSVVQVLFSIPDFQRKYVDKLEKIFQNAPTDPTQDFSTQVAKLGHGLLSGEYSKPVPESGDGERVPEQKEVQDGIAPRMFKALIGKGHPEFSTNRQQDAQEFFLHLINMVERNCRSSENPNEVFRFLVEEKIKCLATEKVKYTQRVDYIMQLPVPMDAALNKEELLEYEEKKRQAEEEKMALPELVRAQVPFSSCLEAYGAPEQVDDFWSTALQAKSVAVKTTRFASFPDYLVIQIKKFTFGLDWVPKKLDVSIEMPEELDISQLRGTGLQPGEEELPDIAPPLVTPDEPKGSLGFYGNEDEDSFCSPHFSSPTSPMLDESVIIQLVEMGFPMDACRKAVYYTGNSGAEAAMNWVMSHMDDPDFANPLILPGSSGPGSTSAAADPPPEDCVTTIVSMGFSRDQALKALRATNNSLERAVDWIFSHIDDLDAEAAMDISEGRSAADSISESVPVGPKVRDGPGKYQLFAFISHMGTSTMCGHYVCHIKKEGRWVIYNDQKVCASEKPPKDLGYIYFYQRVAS
Outline: as §1

USP54 = USP54 (UniProt Q70EL1)
Outline: as §1

USP7 = USP7 (UniProt Q93009)
Outline: as §1

USP8 = target: T5, USP8 (UniProt P40818)
T5 sequence (whole entry): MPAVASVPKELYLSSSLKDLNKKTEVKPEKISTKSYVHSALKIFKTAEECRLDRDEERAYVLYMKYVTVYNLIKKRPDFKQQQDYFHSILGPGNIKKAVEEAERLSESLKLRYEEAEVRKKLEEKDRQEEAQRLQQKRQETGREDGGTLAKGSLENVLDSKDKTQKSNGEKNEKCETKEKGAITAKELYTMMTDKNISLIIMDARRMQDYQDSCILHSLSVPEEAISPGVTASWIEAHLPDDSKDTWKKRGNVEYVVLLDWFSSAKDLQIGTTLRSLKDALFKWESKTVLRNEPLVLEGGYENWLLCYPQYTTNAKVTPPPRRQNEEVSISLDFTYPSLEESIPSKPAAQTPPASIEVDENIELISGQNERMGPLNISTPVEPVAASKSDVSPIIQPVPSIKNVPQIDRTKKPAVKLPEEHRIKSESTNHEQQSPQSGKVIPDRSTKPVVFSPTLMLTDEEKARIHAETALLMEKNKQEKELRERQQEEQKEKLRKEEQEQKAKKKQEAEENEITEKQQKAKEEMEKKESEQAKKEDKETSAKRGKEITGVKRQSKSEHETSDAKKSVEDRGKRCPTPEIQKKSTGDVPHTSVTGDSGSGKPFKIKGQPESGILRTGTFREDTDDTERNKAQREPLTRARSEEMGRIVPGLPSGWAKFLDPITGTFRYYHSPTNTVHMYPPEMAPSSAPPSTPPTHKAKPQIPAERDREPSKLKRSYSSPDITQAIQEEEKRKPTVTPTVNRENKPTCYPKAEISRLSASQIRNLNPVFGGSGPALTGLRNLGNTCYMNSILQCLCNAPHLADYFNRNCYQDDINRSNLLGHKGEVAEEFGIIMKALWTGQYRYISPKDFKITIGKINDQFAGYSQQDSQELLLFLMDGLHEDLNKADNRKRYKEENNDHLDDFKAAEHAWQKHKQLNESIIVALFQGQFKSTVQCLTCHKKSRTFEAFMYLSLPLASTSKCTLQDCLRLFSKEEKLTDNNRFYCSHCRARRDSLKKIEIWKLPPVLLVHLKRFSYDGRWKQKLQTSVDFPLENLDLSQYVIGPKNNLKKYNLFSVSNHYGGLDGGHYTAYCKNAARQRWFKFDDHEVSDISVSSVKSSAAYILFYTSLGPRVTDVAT
Outline: as §1

Measured: log2 ratio of Biotin-Ahx-Ub-VS probe labelling

USP7, sequence (Q93009 whole entry, looked up): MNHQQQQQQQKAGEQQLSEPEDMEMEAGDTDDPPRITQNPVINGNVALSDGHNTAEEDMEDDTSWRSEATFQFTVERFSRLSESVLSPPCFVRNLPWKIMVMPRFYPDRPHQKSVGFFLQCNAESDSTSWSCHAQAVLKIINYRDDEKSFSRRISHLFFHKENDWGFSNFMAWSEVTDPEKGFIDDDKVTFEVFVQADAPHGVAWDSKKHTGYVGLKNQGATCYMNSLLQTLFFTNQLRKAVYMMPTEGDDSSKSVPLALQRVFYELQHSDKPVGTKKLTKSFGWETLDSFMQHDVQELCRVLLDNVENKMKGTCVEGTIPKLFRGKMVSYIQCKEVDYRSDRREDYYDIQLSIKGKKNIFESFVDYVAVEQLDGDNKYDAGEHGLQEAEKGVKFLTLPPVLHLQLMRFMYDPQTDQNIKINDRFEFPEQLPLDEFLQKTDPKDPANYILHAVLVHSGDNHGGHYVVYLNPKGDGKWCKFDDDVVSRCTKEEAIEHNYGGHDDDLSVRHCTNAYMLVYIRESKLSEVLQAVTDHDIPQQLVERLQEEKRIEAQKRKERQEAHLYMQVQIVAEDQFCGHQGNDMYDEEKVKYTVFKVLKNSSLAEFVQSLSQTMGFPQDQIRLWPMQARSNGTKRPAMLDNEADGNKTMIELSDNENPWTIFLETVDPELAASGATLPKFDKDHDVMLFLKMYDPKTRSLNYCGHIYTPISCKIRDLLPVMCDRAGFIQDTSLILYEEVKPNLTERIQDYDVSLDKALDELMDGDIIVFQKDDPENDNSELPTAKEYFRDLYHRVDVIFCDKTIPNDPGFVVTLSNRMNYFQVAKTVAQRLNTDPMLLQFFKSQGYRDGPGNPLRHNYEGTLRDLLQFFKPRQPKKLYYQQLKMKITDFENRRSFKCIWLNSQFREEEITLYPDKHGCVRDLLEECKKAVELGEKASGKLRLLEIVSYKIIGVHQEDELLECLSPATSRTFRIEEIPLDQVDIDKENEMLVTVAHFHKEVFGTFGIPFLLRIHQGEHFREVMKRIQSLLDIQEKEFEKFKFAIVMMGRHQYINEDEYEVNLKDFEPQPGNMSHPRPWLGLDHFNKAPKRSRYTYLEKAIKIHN
USP46, sequence (P62068 whole entry): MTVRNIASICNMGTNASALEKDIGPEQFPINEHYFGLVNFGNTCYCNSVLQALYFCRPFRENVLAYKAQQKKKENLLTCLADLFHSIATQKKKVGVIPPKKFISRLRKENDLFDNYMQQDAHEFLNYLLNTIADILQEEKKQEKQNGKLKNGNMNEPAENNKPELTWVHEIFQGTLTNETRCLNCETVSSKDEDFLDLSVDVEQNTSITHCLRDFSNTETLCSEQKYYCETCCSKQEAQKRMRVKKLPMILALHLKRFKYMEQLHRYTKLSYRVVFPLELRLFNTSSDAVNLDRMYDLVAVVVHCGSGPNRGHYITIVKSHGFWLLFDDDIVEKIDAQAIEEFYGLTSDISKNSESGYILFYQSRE
USP54, sequence (Q70EL1 whole entry): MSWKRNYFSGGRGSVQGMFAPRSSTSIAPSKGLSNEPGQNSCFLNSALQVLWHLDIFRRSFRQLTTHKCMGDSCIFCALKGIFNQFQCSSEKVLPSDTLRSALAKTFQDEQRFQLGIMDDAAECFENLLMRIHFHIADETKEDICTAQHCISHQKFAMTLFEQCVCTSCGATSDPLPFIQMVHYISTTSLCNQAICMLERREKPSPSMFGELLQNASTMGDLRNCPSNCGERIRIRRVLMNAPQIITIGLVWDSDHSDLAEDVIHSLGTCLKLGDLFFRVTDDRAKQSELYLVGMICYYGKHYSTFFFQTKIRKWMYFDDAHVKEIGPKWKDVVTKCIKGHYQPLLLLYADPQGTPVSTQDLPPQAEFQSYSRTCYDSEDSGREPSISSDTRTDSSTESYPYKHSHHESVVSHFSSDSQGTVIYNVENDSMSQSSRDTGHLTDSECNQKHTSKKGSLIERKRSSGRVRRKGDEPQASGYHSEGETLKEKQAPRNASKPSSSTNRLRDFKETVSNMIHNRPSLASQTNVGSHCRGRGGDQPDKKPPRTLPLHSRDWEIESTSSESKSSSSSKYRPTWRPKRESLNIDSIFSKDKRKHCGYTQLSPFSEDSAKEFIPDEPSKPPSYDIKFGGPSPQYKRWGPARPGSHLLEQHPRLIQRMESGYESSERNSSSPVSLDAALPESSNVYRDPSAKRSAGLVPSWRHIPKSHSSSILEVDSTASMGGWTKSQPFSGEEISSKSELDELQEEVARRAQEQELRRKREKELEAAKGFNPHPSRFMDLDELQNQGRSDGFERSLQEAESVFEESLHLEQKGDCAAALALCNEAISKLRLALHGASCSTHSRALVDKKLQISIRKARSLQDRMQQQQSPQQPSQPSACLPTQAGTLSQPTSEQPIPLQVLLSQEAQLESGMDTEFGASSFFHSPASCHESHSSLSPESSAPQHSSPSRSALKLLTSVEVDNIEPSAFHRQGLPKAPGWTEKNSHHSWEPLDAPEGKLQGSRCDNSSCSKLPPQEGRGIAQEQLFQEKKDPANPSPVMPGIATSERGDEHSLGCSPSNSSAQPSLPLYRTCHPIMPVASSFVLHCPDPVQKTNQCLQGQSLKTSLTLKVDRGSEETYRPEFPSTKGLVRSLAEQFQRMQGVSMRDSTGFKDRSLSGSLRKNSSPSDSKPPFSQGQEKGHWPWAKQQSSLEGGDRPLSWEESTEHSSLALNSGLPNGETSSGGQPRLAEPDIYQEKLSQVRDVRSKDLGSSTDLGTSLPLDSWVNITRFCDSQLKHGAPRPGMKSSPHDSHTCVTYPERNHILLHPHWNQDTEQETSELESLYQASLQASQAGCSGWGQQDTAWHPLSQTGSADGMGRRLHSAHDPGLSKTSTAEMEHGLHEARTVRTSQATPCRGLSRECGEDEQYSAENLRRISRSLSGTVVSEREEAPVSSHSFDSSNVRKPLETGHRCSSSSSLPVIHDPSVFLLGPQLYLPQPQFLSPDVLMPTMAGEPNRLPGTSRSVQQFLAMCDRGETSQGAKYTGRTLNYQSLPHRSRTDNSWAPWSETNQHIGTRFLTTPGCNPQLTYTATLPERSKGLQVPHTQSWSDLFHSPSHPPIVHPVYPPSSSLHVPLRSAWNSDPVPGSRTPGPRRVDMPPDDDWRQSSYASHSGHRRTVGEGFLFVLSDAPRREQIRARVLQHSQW

Cl.O=C(CCl)NCc1cc2c(nc1O)CCCC2
active: USP47 -1.45
inactive: USP42 -0.448 | USP46 0.127 | USP48 -0.169 | USP5 0.0226 | USP54 0.773 | USP7 -0.155 | USP8 -0.3
